Assay outcomes deposited in PubChem by National Center for Advancing Translational Sciences (NCATS).
KDM5B inh: blocks human KDM5B histone demethylase activity; KDM5B demethylase, FDH-coupled NADH fluorescence (FDH is formaldehyde dehydrogenase); Potency, µM (series often up to 57.7 µM), usual class: inhibitors; 220,000 compounds, 2.6% hits; note: potency is the fitted concentration of half-maximal effect; 0% is about no effect; nearly all actives have a fitted effect of over 70% in size
Target sequence (Q9UGL1 whole entry, looked up): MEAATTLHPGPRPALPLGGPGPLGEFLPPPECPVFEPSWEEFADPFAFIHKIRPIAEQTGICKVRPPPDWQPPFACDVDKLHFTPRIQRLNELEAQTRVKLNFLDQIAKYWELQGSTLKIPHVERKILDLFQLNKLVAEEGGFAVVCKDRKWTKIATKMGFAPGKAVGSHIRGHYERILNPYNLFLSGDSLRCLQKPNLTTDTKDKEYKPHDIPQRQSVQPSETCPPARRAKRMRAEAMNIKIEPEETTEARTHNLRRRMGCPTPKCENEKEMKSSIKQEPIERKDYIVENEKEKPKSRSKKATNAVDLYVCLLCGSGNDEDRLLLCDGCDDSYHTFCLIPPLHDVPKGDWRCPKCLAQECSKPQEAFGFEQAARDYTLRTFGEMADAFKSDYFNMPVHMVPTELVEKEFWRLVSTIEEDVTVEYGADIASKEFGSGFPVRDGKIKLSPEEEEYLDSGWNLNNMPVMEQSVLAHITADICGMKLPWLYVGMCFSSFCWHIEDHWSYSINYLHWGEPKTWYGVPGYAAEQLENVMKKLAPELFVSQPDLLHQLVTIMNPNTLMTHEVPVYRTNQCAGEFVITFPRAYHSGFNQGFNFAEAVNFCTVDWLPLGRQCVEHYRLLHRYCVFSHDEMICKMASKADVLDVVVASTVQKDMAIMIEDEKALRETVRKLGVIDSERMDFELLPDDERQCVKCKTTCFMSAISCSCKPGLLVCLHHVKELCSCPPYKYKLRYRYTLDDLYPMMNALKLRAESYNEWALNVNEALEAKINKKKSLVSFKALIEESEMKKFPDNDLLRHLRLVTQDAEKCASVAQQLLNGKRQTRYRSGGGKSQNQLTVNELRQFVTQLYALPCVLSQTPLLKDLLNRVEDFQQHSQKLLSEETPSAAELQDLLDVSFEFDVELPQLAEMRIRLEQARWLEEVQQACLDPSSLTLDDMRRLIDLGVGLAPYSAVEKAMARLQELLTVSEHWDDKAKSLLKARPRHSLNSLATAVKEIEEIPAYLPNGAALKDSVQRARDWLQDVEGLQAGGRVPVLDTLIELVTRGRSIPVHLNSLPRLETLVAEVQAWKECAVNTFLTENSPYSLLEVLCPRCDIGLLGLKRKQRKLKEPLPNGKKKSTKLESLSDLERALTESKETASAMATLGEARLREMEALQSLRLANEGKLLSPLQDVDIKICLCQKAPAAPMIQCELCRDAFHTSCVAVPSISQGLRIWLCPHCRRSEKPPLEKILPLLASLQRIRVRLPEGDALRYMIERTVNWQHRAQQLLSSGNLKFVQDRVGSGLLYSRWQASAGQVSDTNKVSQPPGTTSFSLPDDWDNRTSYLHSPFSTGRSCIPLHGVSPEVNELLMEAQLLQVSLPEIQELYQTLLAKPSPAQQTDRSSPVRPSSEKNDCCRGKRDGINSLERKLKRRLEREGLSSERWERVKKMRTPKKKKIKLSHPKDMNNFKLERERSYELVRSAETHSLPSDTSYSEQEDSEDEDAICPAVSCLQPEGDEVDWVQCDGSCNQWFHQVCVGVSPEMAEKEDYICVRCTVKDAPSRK
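Measured: NADH fluorescence change, 30 min, RT. System: KDM5BΔAP 200 nM final, H3K4me3 peptide, α-KG, Fe(II), ascorbate, NAD⁺ plus FDH, pH 7.5 HEPES. Compounds: titrated, 10 min pre-incubation with enzyme.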
IP6K1 inh: inhibitors of human IP6K1; Q92551; IP6K1 kinase, ADP-Glo luminescence, 2 h; hits give low values; activity change, % (series mostly up to about 58 µM); 140,000 compounds, 0.81% hits; AID 1645851; in the data active = activity change below about -25%; note: % is set by controls: 0 for no effect and ±100 for the full control effect
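ADP-Glo luminescence measures ADP made by human IP6K1 during a 2 h RT reaction with ATP/IP6 (mix at 1.3 mM/130 uM); top library doses 57.5 and 19.1 uM final.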
IP6K1 conf: human IP6K1 inhibition, confirmatory | 1,200 compounds, 13% hits | recombinant IP6K1 kinase, ADP-Glo luminescence, 2 h | AID 1645852 | shares compounds with IP6K1 inh | Potency, µM (titrated, usually from 49 µM), inactives show at the highest dose activity change, negative = inhibition, actives largely listed as inhibitors; note: potency is the fitted concentration of half-maximal effect; % is set by controls: 0 for no effect and ±100 for the full control effect; nearly all actives have a fitted effect of over 65% in size
Starred values were filed as active, the others as inactive; i = inactive; ? = inconclusive; . = not tested or not shown. Only some compounds are listed: those with a hit (about 2.8% of all), similar ones and a draw of the others. Unless noted, calls come from the whole dose curve; as a rule, active = well fitted inhibition curve with a large enough effect; inconclusive = small, poorly fitted or top-dose-only effect; inactive = no such curve, though single readings can be large or run the other way.

SMILES	KDM5B inh	IP6K1 inh	IP6K1 conf
CC1=C[C@@H](CN2CCOCC2)[C@H](C(C)C)C[C@H]1Cc1nnc(-c2ccccc2)o1	i	0.0	.
COc1ccc(-c2cc3nc(N)cc(=O)n3[nH]2)cc1	?	-48.2*	?
CCC1CCC(NC(=S)NCc2ccc(F)cc2)CC1 (stereo not drawn)	i	.	.
O=C(O)c1ccc2c(c1)nc(Nc1cccc(Cl)c1)c1ccncc12	.	-35.3*	?
CC(=O)c1cccc(Nc2nc(-c3cccc(C)c3)nc3ccccc23)c1	?	-38.8*	?
NC(=S)N/N=C1\C2C3CC4C1C1C2CC3C41 (stereo not drawn)	i	.	.
CN1C[C@H](NCc2ccc(F)cc2)CCC[C@@H](C(=O)NC2CC2)CC1=O	i	-25.8*	?
O=C(Cn1ccn2nc3c(c2c1=O)CCCCC3)Nc1ccccc1F	?	30.6	.
CCCCCn1c(NC)nc2c1c(=O)[nH]c(=O)n2C	i	.	.
Cc1ccc(NC(=O)c2cc3c(s2)CN(C2CC2)C3)cc1	?	15.1	.
CN1CCN(c2cc(=O)c3ccnc(N4CCOCC4)c3o2)CC1	i	-16.4	.
CC1(C(=O)N2CCC2)CN(Cc2ccccc2)Cc2ccc(N3CCOCC3)nc21 (stereo not drawn)	?	-12.9	.
CN(C)C[C@@H]1CN(c2ncccn2)C[C@H]1NC(=O)c1cccc2[nH]ccc12	i	17.5	.
NC(=O)Cc1c[nH]c2ncc(-c3ccc(F)c(Cl)c3)cc12	39.8µM*	-36.3*	?
COc1ccc(-c2ccc3c(c2)C(=O)N2CCN(C(=O)c4cccnc4)C[C@@H]2C(=O)N3)cc1	?	-6.7	.
Brc1ccc(-c2noc(-c3ccccc3Br)n2)o1	i	.	.
COc1cccc(C(=O)N2CCCC2C(=O)N2CCC(c3nc4ccncc4[nH]3)C2)c1 (stereo not drawn)	.	17.0	.
CS(=O)(=O)N1CCN2C(=O)N(Cc3cccnc3)C[C@H]2C1	i	-4.4	.
CC1CCN(C(=O)CSc2nc(-c3ccccc3)no2)CC1	?	-26.2*	?
Cc1nc(C(C)C)sc1C(=O)N(C)Cc1cc(C2CC2)n[nH]1	i	-0.8	.
O=C(NCc1ccc(F)cc1Cl)c1cc2n(n1)CC(c1ccc3c(c1)OCO3)OC2 (stereo not drawn)	?	-6.3	.
O=C1NC(=O)/C(=C/c2ccc(-c3ccc(F)cc3O)o2)S1	.	.	2.59µM*
O=C(c1ccc2c(c1)OCO2)N1CCCC2(CC(c3cccc(C(F)(F)F)c3)=NO2)C1 (stereo not drawn)	i	8.0	.
COc1ccc(-c2nc(-c3c(C)noc3C)cc3cc(CN(C)C)oc23)cn1	31.6µM*	-48.7*	?
CCOC(=O)c1c(NC(C)=O)c2c3c(sc2n1Cc1nc(-c2ccccc2Cl)oc1C)CCCC3	?	-30.4*	10.6%
SMILES	KDM5B inh	IP6K1 inh	IP6K1 conf
COc1ccc(Cc2nc3nccc(-c4ccco4)n3n2)cc1	i	-2.6	.
O=C(NCc1ccccn1)C1(CCO)CCN(c2ncccn2)C1 (stereo not drawn)	?	17.1	.
Cc1cc(=O)[nH]c2nnc(SCC(=O)NC(C)(C)C)n12	i	3.3	.
COc1ccccc1-c1cc(C(=O)N2CCCC2)c2cnn(C)c2n1	i	-12.3	.
COc1ccc(-c2c(C)oc3cc(OCCN4CCC(C)CC4)ccc3c2=O)cc1OC	i	.	.
O=C1[C@@H]2C[C@@H](CN2Cc2ccccc2)Oc2ccccc2N1Cc1ccccc1	?	11.4	.
NC(=O)Cc1c[nH]c2ncc(-c3ccc(Cl)cc3)cc12	20µM*	-43.5*	?
O=C(O)CCn1ncc2cc(OCC3CCN(c4ncccn4)CC3)ccc21	?	-4.8	.
O=C(CCn1cncn1)N1CCC(c2nccn2Cc2cccnc2)CC1	i	-37.8*	-15.7%
COCc1ccc2c(c1)c(OC(C)(C)C(=O)NCc1ccncc1)nn2Cc1ccccc1	i	1.8	.
COCCNC(=O)[C@@H]1C[C@@H](c2ccc(F)cc2)N([S+](=O)([O-])c2ccccc2)C1	i	7.4	.
O=C(Nc1ccccc1F)C1C2CC/C=C\CC/C=C/CCC21 (stereo not drawn)	i	.	.
CCCc1noc(-c2ccn3c(CNC(=O)c4cccc(C)c4)nnc3c2)n1	i	0.9	.
CN(c1ccccc1)c1cc(=O)c2ccnc(NCC3CCOCC3)c2o1	i	-22.0	.
CCC1=C(C(=O)OC)C(c2ccccc2OC)N2C(CC(=O)N3CCC(C)CC3)=CSC2=N1 (stereo not drawn)	?	6.7	.
O=C(O)C1CN(c2nccc(N3CCC(O)CC3)n2)CCN1 (stereo not drawn)	?	2.8	.
CC(Oc1ccccc1)C(=O)Nc1ccccc1C(=O)OCc1cc(=O)n2nc(C3CC3)sc2n1 (stereo not drawn)	i	-27.4*	0.0%
COCCNc1ncc(-c2cccc(N)c2)c2c1OCC2	?	8.1	.
c1cc(NCCc2c[nH]c3ccccc23)cc(Nc2ccncc2)c1	.	-33.8*	-4.7%
CN(CC(=O)O)S(N)(=O)=O	i	.	.
O=C(CCCCn1c(=O)c2ccccc2n(Cc2cccc(Cl)c2)c1=O)NCc1ccc2c(c1)OCO2	i	-28.0*	-6.8%
COc1ccc(CCNC(=O)CN2C(=O)COc3ccc(C)cc32)cc1OC	i	-6.8	.
CC(C)Cc1nn2c(=O)cc(COC(=O)c3ccccc3NC(=O)c3ccccc3)nc2s1	i	-27.6*	-6.0%
CC1(CNc2ccccc2)COc2ccc(C(=O)NCCc3cnc[nH]3)cc2N1 (stereo not drawn)	?	-40.4*	?
CCn1c2c(c(=O)n1-c1ccccc1)CCN(C(=O)CCc1cccnc1)C2	i	12.1	.
SMILES	KDM5B inh	IP6K1 inh	IP6K1 conf
CN1Cc2ccc(NCc3ccccc3)nc2C(C)(C(=O)NCCCn2ccnc2)C1 (stereo not drawn)	?	17.2	.
CC(CCC1(O)OC2CC3C4CCC5CC(O[C@@H]6O[C@H](CO)[C@@H](O)[C@H](O)[C@H]6O[C@@H]6OC[C@@H](O)[C@H](O)[C@H]6O)C(O)CC5(C)C4CCC3(C)C2C1C)CO[C@@H]1O[C@H](CO)[C@@H](O)[C@H](O)[C@H]1O (stereo partly drawn)	.	16.1	.
Cc1ccc(NC(=O)C(Sc2ccc(S(=O)(=O)N3CCCC3)cn2)c2ccccc2)cc1 (stereo not drawn)	i	.	.
O=C(O)CCc1ccc(-c2ccccc2)n1-c1ccc(C(=O)O)cc1	?	-27.2*	-11.8%
CN(C)Cc1nnc(C2CC(NC(=O)c3ccccc3-c3ncn[nH]3)C2)n1C (stereo not drawn)	i	-28.1*	-9.6%
COc1ccc(OC)c(NC(=O)c2cc3n(n2)CC(c2ccc4c(c2)OCO4)OC3)c1 (stereo not drawn)	i	-3.3	.
CC(C)NC(=O)C1CCN(c2nc3ccccc3nc2C(F)(F)F)CC1	i	-35.1*	23.5%
COc1cccc2c1cc1c(=O)n(CC(=O)NCc3ccc(C)o3)nc(C)n12	?	-29.8*	-3.8%
CC(C)c1cnc(N2CCC(COc3ccc4c(cnn4CCC(=O)O)c3)CC2)nc1	?	-2.7	.
COc1ccc(CCNC(=O)CN2C(=O)COc3ccccc32)cc1OC	i	-34.3*	2.0%
O=C(c1cnccn1)N1C[C@@H]2OCC(=O)N(CC3CCCCC3)[C@@H]2C1	?	16.1	.
COc1ccc(Nc2ccnc(N3CCC(C(=O)NCC(F)(F)F)CC3)n2)cc1	.	-0.8	.
